DT40 TDP1 no CPT = qHTS for Inhibitors of human tyrosyl-DNA phosphodiesterase 1 (TDP1): qHTS in cells in absence of CPT. DT40 Tdp1-/- hTDP1 cells, no CPT, ATP luminescence, 48 h. Potency, µM (titrated, usually from 46.2 µM), without a hit: top-dose activity change, negative = growth inhibition, most hits filed as inhibitors. 420,000 compounds, 15% hits. AID 686978, 2013; note: potency is the fitted concentration of half-maximal effect; % is set by controls: 0 for no effect and ±100 for the full control effect; nearly all actives have a fitted effect of over 55% in size
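DT40 Tdp1-/-;hTDP1 cells, no CPT (DMSO vehicle only), 400 cells/well; compounds pin-transferred; ≥48 hr, 37 °C; CellTiter-Glo 30 min RT dark, luminescence read.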
TDP1 cell CPT = growth inhibition of DT40 Tdp1-/-;hTDP1 cells with camptothecin (screen for TDP1 inhibitors) | chicken DT40 Tdp1-/-;hTDP1 cells + 20 nM CPT, ATP luminescence, 48 h | Potency, µM (top dose mostly 46.2 µM), for the others: at the highest dose activity change, negative = growth inhibition, hits mostly inhibitors | 420,000 compounds, 12% hits | AID 686979; note: potency is the fitted concentration of half-maximal effect; % is set by controls: 0 for no effect and ±100 for the full control effect; nearly all actives have a fitted effect of over 55% in size
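Chicken DT40 Tdp1-/- cells complemented with human TDP1, 400 cells/well, exposed to compounds plus 20 nM camptothecin for at least 48 h at 37 C; viability read as ATP content by CellTiter-Glo luminescence.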
HepG2 viability = counter-screen for TGF-b inhibitors: cytotoxicity in HepG2 cells | AID 588856 | 410,000 compounds, 0.76% hits | Potency, µM (titrated, usually from 46.1 µM), inactives show at the highest dose activity change, negative = cytotoxicity, actives largely listed as cytotoxic | HepG2 CAGA-GFP viability, ATP luminescence, 18 h; note: potency is the fitted concentration of half-maximal effect
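HepG2 CAGA-GFP cells (1000/well, DMEM with 1% FBS) received compound, then TGF-beta at 500 pg/mL final, and were incubated 18 hours at 37 degrees C. Viability was read by CellTiter-Glo luminescence. Media-only wells were set as complete cell-killing and DMSO as no toxicity.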
TGFb SMAD3 inh = inhibitors of TGF-b signaling. HepG2 CAGA-GFP TGF-b/SMAD3 reporter, GFP fluorescence, 18 h; TGF-beta stimulated, 500 pg/mL final. Potency, µM (titrated, usually from 46.1 µM), for the others: at the top dose activity, negative = inhibition, hits mostly inhibitors. 410,000 compounds, 1.2% hits; note: potency is the fitted concentration of half-maximal effect; % is set by controls: 0 for no effect and ±100 for the full control effect; nearly all actives have a fitted effect of over 65% in size
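GFP signal (ex488/em500-530) from TGF-beta-stimulated HEPG2 CAGA-GFP cells, 500 pg/mL final, 18 h at 37 degrees C in DMEM plus 1% FBS, normalized to unstimulated and DMSO-stimulated controls.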
IL1B secr inh = inhibitors of inflammasome signaling (IL-1 beta secretion); activity change, % at 57.5 µM; 360,000 compounds, 4.7% hits; AID 743279; THP-1 LPS/ATP IL-1B secretion, AlphaLISA, 16 h; active compounds read low; in the data active = activity change below about -50%; inconclusive = mostly about -30% to -49%; note: % is set by controls: 0 for no effect and ±100 for the full control effect
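Secreted IL-1B measured by AlphaLISA bead assay after 16 h compound exposure of THP-1 cells; compounds (final up to 57.5 uM) added 1 h before LPS (250 ng/mL) and ATP (1.25 mM) stimulation; lower signal means less secretion.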
TDP1 inh = inhibitors of human tyrosyl-DNA phosphodiesterase TDP1. Potency, µM (top dose mostly 130 µM), inactives show at the highest dose activity change, negative = inhibition, usual class: inhibitors. AID 485290. 350,000 compounds, 0.28% hits. recombinant TDP1, AlphaScreen DNA substrate cleavage; note: potency is the fitted concentration of half-maximal effect; % is set by controls: 0 for no effect and ±100 for the full control effect; nearly all actives have a fitted effect of over 40% in size
Target sequence (Q9NUW8 whole entry, looked up): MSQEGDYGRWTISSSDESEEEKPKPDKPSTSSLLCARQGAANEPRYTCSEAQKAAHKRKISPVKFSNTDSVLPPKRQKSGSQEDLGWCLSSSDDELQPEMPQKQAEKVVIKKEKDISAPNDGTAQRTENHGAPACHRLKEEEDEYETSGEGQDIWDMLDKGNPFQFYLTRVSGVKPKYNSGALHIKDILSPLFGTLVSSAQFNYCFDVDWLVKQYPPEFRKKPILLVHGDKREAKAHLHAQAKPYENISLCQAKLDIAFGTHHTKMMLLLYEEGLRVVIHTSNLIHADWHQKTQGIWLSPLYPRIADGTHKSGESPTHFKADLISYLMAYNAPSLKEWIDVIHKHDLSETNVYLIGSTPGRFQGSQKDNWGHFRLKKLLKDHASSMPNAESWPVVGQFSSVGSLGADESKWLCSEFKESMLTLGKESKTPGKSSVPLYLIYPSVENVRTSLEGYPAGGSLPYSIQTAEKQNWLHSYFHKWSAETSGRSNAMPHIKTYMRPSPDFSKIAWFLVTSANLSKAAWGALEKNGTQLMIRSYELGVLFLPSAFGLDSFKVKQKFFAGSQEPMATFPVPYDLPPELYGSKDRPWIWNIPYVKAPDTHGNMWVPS
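Recombinant human Tdp1 (E. coli-expressed, 1 nM final) preincubated with compounds 15 min at room temperature, then 5'-biotin/3'-phosphotyrosine-FITC DNA substrate (15 nM final) added for 5 min. AlphaScreen beads (10 ug/ml final) added 10 min; cleavage lowers signal.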
The depositor's hits bear a star; ? = inconclusive; . = no result shown; [ ] = dose if it differs, or a comment. Sampled rows, rich in hits. Any-hit rate of the full collection: about 19%. Unless noted, calls come from the whole dose curve; as a rule, active = well fitted curve in the direction sought with a large enough effect; inconclusive = small, poorly fitted or top-dose-only effect, or another doubt; inactive = no such curve, though single readings can be large; an effect the other way counts as inactive or inconclusive.

SMILES	DT40 TDP1 no CPT	TDP1 cell CPT	HepG2 viability	TGFb SMAD3 inh	IL1B secr inh	TDP1 inh
COc1ccc(Br)c(C(=O)OCC(=O)N2CCC(Cc3ccccc3)CC2)c1	?	-25%	0%	46%	-24	-6%
Cc1cccc(C)c1-n1ncc(C(=O)NCCCN2CCC(C)CC2)c1C1CCN(C(=O)OC(C)(C)C)CC1	21µM*	?	5%	2%	.	-6%
O=c1oc(Nc2cccc(F)c2)nc2ccccc12	?	?	-3%	21%	13	2%
COc1cc(OC)c(/C=C/c2ccc3ccccc3[n+]2[O-])c(OC)c1	?	?	1%	7%	.	.
CCN1CCN(CCCNC(=O)C2CCN(c3nnc(-n4c(C)ccc4C)s3)CC2)CC1	?	-26%	-7%	1%	-19	.
CCC1CSC(Nc2ccc(C(=O)/C=C/c3ccc(Br)cc3)cc2)=N1 (stereo not given)	?	?	-57%	16µM*	-93*	-3%
CSc1nc(N2CCN(c3ccccc3)CC2)cc(N2CCN(c3ccccc3)CC2)n1	-25%	-1%	-4%	-4%	-2	3%
Cc1c(C(=O)NN2CCOCC2)oc2c1ccc1ccccc12	?	-16%	20%	32%	-71*	2%
CC(Oc1ccccc1)C(=O)N1CCC2(CC1)CC(=O)c1ccccc1O2 (stereo not given)	?	?	-21%	?	-4	-12%[0.505 µM]
CCC(C)NC(=O)c1ccc2nc(Cc3ccccc3)oc2c1 (stereo not given)	15µM*	?	-11%	32%	.	-3%
Cc1cnc(CNc2nc(-c3cccc(NS(C)(=O)=O)c3)nc3ccccc23)cn1	-8%	-1%	.	.	.	.
O=[N+]([O-])c1ccccc1N=Nc1ccc(O)cc1O	26µM*	?	-25%	1%	-2	.
Cc1ccc(-c2nnn(CC(=O)Nc3ccc(S(=O)(=O)N4CCC(C)CC4)cc3)n2)cc1	18µM*	?	-59%	?	0	3%
O=C(NCC1COc2ccccc2O1)c1ccc(F)c(S(=O)(=O)N2CCOCC2)c1 (stereo not given)	?	18µM*	1%	-4%	14	-11%
C=CC[C@H](CC(=O)N[C@H](CO)Cc1ccccc1)C(=O)N[C@H](COC(=O)[C@@H](CC=C)Cc1ccc(F)cc1)Cc1c[nH]c2ccccc12	-10%	-2%	-9%	-19%	-10	.
Cn1ccs/c1=N\C(=O)Nc1ccccc1	-29%	-4%	-25%	1%	6	.
CC1Sc2ccc(S(=O)(=O)N3CCC(C(=O)Nc4cccc(Cl)c4)CC3)cc2NC1=O (stereo not given)	18µM*	?	-30%	?	?	4%
O=C(NNC(=O)c1csc(-c2cccs2)n1)c1ccc(Cl)cc1	?	?	-11%	?	-2	.
O=c1nc(-c2ccccc2)c2cc(SC(F)F)ccc2[nH]1	0.41µM*	-5%	4%	18%	5	.
CCc1ccc(C(=O)CSc2nc(-c3ccccc3)nc3c2CCCC3)cc1	-11%	4%	-19%	4%	.	.
Cc1ccccc1C(=O)NCc1nc2cccnc2n1Cc1ccccc1	?	?	-10%	3%	.	2%
COc1cc(OC)cc(N2C(=O)N(Cc3ccc(C(C)(C)C)cc3)c3ccccc3S2(=O)=O)c1	21µM*	?	4%	-1%	.	3%
CN(C)CCNC(=O)c1ccc(COc2ccc(Cl)cc2Cl)cc1	18µM*	?	11µM*	?	-7	5%
Fc1ccc(-c2noc3ncnc(N4CCCCC4)c23)cc1	23µM*	18µM*	-11%	?	.	1%
CCOc1ccc(N2CC(NC(=O)C3CCCCC3)CC2=O)cc1 (stereo not given)	-2%	-7%	0%	-24%	.	0%
SMILES	DT40 TDP1 no CPT	TDP1 cell CPT	HepG2 viability	TGFb SMAD3 inh	IL1B secr inh	TDP1 inh
O=C(c1ccc(F)cc1)N1CCN(c2ccc([N+](=O)[O-])c(N3CCCCC3)c2)CC1	23µM*	?	-24%	?	-23	9%
N=c1c2c(-c3ccccc3)c(-c3ccccc3)oc2ncn1CCCN1CCOCC1	18µM*	21µM*	-58%	-29%	?	3%
Cn1cc(C(=O)N/N=C/c2c(O)ccc3ccccc23)ccc1=O	3.7µM*	5.2µM*	3%	0%	122	8%
CC1CCC2C(=O)N(c3ccc(NC4CCN(Cc5ccccc5)CC4)c([N+](=O)[O-])c3)C(=O)C2C1 (stereo not given)	16µM*	?	-21%	4%	-13	7%
Cc1ccc(S(=O)(=O)NCc2ccc(C(=O)NCCN(Cc3ccccc3)C(C)C)cc2)cc1	16µM*	?	-11%	?	-66*	4%
COc1ccc(NC(=O)CN(C)C(=O)/C=C/c2cn(-c3ccccc3)nc2-c2cccs2)cc1	18µM*	?	-16%	-7%	3	.
O=C(/C=C/c1ccc(Cl)cc1)Nc1nc(-c2cccs2)ns1	?	?	-19%	-26%	.	-2%
O=C(NCCCN1CCOCC1)C1CCN(S(=O)(=O)c2cccc(C(F)(F)F)c2)CC1	-25%	-30%	16%	-6%	6	0%
COCCn1c(C)cc(/C=C2\NC(=S)N(C)C2=O)c1C	?	-12%	-22%	-17%	-10	8%
O=C(Cc1ccc2c(c1)OCO2)N1CCOc2ccc(CN3CCOCC3)cc2C1	-17%	2%[9.04 µM]	.	.	.	.
O=c1cc(-c2ccccc2)oc2cc(O)ccc12	?	?	-12%	0%	-24	11%
CCCCOc1ccc(NC(=O)Cn2nnnc2-c2ccccc2F)cc1	-21%	-18%	-19%	0%	.	-2%
CCn1cc([N+](=O)[O-])c(C(=O)N2CCCC2)n1	-7%	11%	3%	-28%	9	9%
Nc1c(C(=O)NCc2ccco2)nnn1Cc1ccccc1	-12%	1%	-32%	-5%	-13	0%
Cc1ccc2c(c1)S/C(=C/c1ccc[n+](C)c1)N2CCO	2.6µM*	3.3µM*	-11%	-26%	?	5%
CSCC[C@H](NC(=O)[C@H](CC(C)C)NC(=O)CNC(=O)[C@H](Cc1ccccc1)NC(=O)[C@H](Cc1ccccc1)NC(=O)[C@H](CCC(N)=O)NC(=O)[C@H](CCC(N)=O)NC(=O)[C@@H]1CCCN1C(=O)[C@H](CCCCN)NC(=O)[C@@H]1CCCN1C(=O)[C@@H](N)CCCN=C(N)N)C(N)=O	.	.	.	.	.	8%
COc1ccc(C(O)c2nc(-c3cccc(C(F)(F)F)c3)cs2)cc1 (stereo not given)	?	21µM*	-43%	?	20	.

Screening results (PubChem)
